Screening results as filed in PubChem BioAssay.
Most compounds without a hit are left out; they make up all but 4.5% or so of the library.
tim10-1 inh: growth inhibitors of tim10-1 mutant yeast; 330,000 tested, 2.2% active; inhibition, % at 20 µM; AID 463190; S. cerevisiae tim10-1 ts strain growth, BacTiter-Glo, 24 h;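 active = inhibition of at least 40%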;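 note: mutant grown at 25 °C; 0% = DMSO wells with yeast and 100% = wells holding no yeast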
PfHsp90 set2: reduces growth (ATP signal) of yeast expressing P. falciparum Hsp90. S. cerevisiae expressing PfHsp90, BacTiter-Glo ATP, 48 h; yeast lacking PDR1 and PDR3 efflux regulators. inhibition, % at 9.4 µM. 310,000 tested, 0.32% active. AID 504621;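 active = every replicate shows inhibition above about 80%, whatever the replicate mean, limit read from the data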;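 note: 0% = DMSO neutral controls and 100% = 20 µM radicicol positive controls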
SKKanGAS inh: blocks kanamycin growth of S. pyogenes SKKanGAS strain. BacTiter-Glo, 6 h. 300,000 tested, 1.3% active. AID 1662. inhibition, % at 7.5 µM;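 active = mean replicate score, as percent of positive control median, at least 50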;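 note: strain carries kanamycin resistance gene driven by streptokinase promoter and grows in 40 µg/ml kanamycin; loss of luminescence reflects streptokinase promoter inhibition or plain growth inhibition; 0% = median of DMSO wells and 100% = positive control at its reference dose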
NALP3 yeast inh: inhibitors of NALP3 inflammasome in yeast. Yeast reconstituted NLRP3/ASC/caspase-1, beta-gal luminescence, 24 h. inhibition, % at 10 µM. 330,000 tested, 0.39% active. AID 2825;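 active = inhibition of 50% or more; inactive = inhibition below 50%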;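 note: plate controls were induced DMSO wells for no effect and uninduced yeast grown without galactose for full effect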
tim23-1 inh: inhibits growth of tim23-1 mutant yeast; S. cerevisiae tim23-1 growth, BacTiter-Glo luminescence, 24 h; inhibition, % at 20 µM; 330,000 tested, 1.3% active; AID 463212;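 active = growth inhibition of the mutant yeast at or above 50%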;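 note: temperature-sensitive mutant grown at 25 °C; plate controls were DMSO-treated mutant yeast for no effect and medium wells lacking yeast for full effect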
TIM10 inh: growth inhibitors of TIM10 yeast strain; 330,000 tested, 1.4% active; S. cerevisiae TIM10 strain growth, BacTiter-Glo luminescence, 24 h; inhibition, % at 10 µM;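 active = inhibition of 40% or more at the single tested concentration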;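 note: wild-type TIM10 isogenic control strain grown at permissive 25 °C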
tim10 confirm: TIM10 yeast growth inhibition, confirmed; shares compounds with TIM10 inh; S. cerevisiae tim10 strain growth, BacTiter-Glo luminescence, 24 h; inhibition, % at 10 µM; 4,600 tested, 63% active;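 active = inhibition of yeast growth at or above a set limit in either of two replicates at 10 µM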;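 note: this counterscreen used the strain with wild-type TIM10; 0% = yeast with DMSO and 100% = medium wells lacking yeast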
Numbers without * were called inactive.

For O=C(NC1CCC(O)CC1)c1ccc2c(c1)S(=O)(=O)N=C1CCCCCN12 (configuration not stated) the results were tim10-1 inh -14.8, PfHsp90 set2 15.2, SKKanGAS inh 25.2, NALP3 yeast inh 8.9, tim23-1 inh 0.2 and TIM10 inh -5.9.
`Cn1c(SCc2ccc(C#N)cc2)nnc1-c1cccc(Cl)c1` gave tim10-1 inh 28.4, PfHsp90 set2 5.3, SKKanGAS inh -13.6, NALP3 yeast inh 0.9, tim23-1 inh 47.0, TIM10 inh 45.5* and tim10 confirm 27.9.
`COc1ccccc1Cn1c(/C=C/c2ccccc2)nc2ccccc21` gave tim10-1 inh 29.9, PfHsp90 set2 -5.0, SKKanGAS inh 15.2, NALP3 yeast inh 23.3, tim23-1 inh 28.6, TIM10 inh 42.1* and tim10 confirm -21.9.
O=C(c1ccoc1)N1CCC2(CC1)Oc1ccc(F)cc1C(=O)C21CC(c2ccc(Cl)cc2)=NO1 (configuration not stated) was read as tim10-1 inh 29.2, SKKanGAS inh 17.8, NALP3 yeast inh 21.9, tim23-1 inh -6.7 and TIM10 inh -13.1.
For C#CCOCCOCCOCCNc1nc(N2CCN(C(=O)Cn3cc(CCCN=C(N)N)nn3)CC2)nc(N2CCN(C(=O)[C@H](C)n3cc(CCCN=C(N)N)nn3)CC2)n1 the results were tim10-1 inh -3.6, PfHsp90 set2 13.9, NALP3 yeast inh 5.9, tim23-1 inh -10.1, TIM10 inh 60.5* and tim10 confirm -8.2.
For CCOP(=O)(OCC)C(Nc1ccccc1)c1ccccc1C(F)(F)F (configuration not stated) the results were tim10-1 inh 16.1, PfHsp90 set2 -12.4, SKKanGAS inh -0.6, NALP3 yeast inh -17.6, tim23-1 inh 37.0 and TIM10 inh 30.4.
Screening CN(C(=O)COc1ccc(Cl)cc1Cl)C1(C)CCS(=O)(=O)C1 (configuration not stated) returned tim10-1 inh -11.0, PfHsp90 set2 4.5, SKKanGAS inh -0.5, NALP3 yeast inh 0.0, tim23-1 inh -17.4 and TIM10 inh -10.9.
For CCOC(=O)C(=COC(=O)c1ccccc1)NC(=O)Cc1ccccc1 the results were PfHsp90 set2 3.7.
`Cc1cnc(N=Nc2ccccc2)[nH]1` gave PfHsp90 set2 6.1.
Screening CC1(c2nnc(-c3ccncc3)o2)CC(c2ccc(Cl)cc2)=NO1 (configuration not stated) returned tim10-1 inh -17.7, PfHsp90 set2 10.2, SKKanGAS inh -1.4, NALP3 yeast inh 16.2, tim23-1 inh 7.4 and TIM10 inh -29.2.
Cc1ccc(C(=O)NCc2ccc3c(c2)OCO3)c(C)c1 was read as tim10-1 inh -4.4, PfHsp90 set2 -5.4, SKKanGAS inh -3.8, NALP3 yeast inh 27.0, tim23-1 inh 4.1, TIM10 inh 66.9* and tim10 confirm 8.4.
Screening CC(C)Cn1c(N)c(C(=O)CSc2ncn[nH]2)c(=O)n(C)c1=O returned PfHsp90 set2 16.8.
Screening CC(=O)c1cccc(N=Nc2c(C)[nH]c3ccccc23)c1 returned tim10-1 inh 21.0, PfHsp90 set2 -24.9, SKKanGAS inh -5.7, NALP3 yeast inh 25.9, tim23-1 inh 16.9, TIM10 inh 41.2* and tim10 confirm 29.2.
For CN1c2ccccc2C(C)(C)[C@]12C=Cc1cc(O)ccc1O2 the results were tim10-1 inh 35.8, PfHsp90 set2 -23.9, SKKanGAS inh 7.2, NALP3 yeast inh 28.2, tim23-1 inh 41.6, TIM10 inh 45.2* and tim10 confirm 34.9*.
Screening Nc1nnc(-c2ccc(F)cc2)s1 returned tim10-1 inh 10.6, PfHsp90 set2 2.7, SKKanGAS inh 1.4, NALP3 yeast inh 7.5, tim23-1 inh 13.1 and TIM10 inh 2.5.
For CCc1nc2c(cnn2-c2ccc(Cl)cc2)c(=O)n1-c1ccc(OC)cc1 the results were tim10-1 inh 6.5, PfHsp90 set2 -3.1, SKKanGAS inh 51.6*, NALP3 yeast inh -5.5, tim23-1 inh 6.0, TIM10 inh 41.6* and tim10 confirm 16.4.
`Cc1cccc(-n2c(C)c(-c3ccccc3)[nH]c2=S)c1` gave tim10-1 inh 32.6, PfHsp90 set2 -20.4, SKKanGAS inh 4.4, NALP3 yeast inh 13.8, tim23-1 inh 43.7, TIM10 inh 42.7* and tim10 confirm 38.4*.
CCN(CC(=O)N1CCN(Cc2ccccc2)CC1)S(=O)(=O)c1ccc(C)cc1 was read as tim10-1 inh 0.1, PfHsp90 set2 -5.2, SKKanGAS inh 15.2, NALP3 yeast inh -3.1, tim23-1 inh -0.8 and TIM10 inh 4.5.
CCOC(=O)c1c(CN2CCOCC2)n(-c2ccccc2)c2cc(Br)c(O)c(CN(C)C)c12 was read as tim10-1 inh 37.8, PfHsp90 set2 -9.8, SKKanGAS inh 6.3, NALP3 yeast inh 20.6, tim23-1 inh 35.1, TIM10 inh 56.8* and tim10 confirm 39.9*.
Screening Cc1cccc(NC(=S)N/N=C/c2ccc([N+](=O)[O-])s2)c1 returned tim10-1 inh 26.2, PfHsp90 set2 100.1*, SKKanGAS inh 101.1*, NALP3 yeast inh 34.5, tim23-1 inh 24.3, TIM10 inh 58.1* and tim10 confirm 34.0*.
Screening Cc1cc(Oc2nnnn2-c2ccccc2)ccc1Cl returned tim10-1 inh 39.6, SKKanGAS inh 10.4, NALP3 yeast inh -15.6, tim23-1 inh 38.6, TIM10 inh 40.3* and tim10 confirm 29.8*.
Screening COc1ccc(-c2[nH]n(-c3ccc([N+](=O)[O-])cc3)c(=O)c2C=NCc2ccncc2)cc1 returned tim10-1 inh 36.2, PfHsp90 set2 22.2, NALP3 yeast inh 8.5, tim23-1 inh 32.6, TIM10 inh 42.9* and tim10 confirm 6.7.
`Cc1csc(NC(=O)C2CCN(S(=O)(=O)c3cccs3)CC2)n1` gave tim10-1 inh 3.6, SKKanGAS inh -3.4, NALP3 yeast inh 18.5, tim23-1 inh 14.1 and TIM10 inh 5.3.
`COC(=O)c1cn(-c2ccccc2)nc1-c1ccccc1` gave tim10-1 inh 10.8, PfHsp90 set2 7.0, SKKanGAS inh -4.5, NALP3 yeast inh 29.6, tim23-1 inh 21.3 and TIM10 inh 10.7.
For Cc1ccccc1N1CCN(C(=O)c2ccc(Oc3ccc(C(F)(F)F)cn3)cc2)CC1 the results were tim10-1 inh 37.6, PfHsp90 set2 3.2, SKKanGAS inh 5.6, NALP3 yeast inh -3.6, tim23-1 inh 38.3, TIM10 inh 47.2* and tim10 confirm 42.8*.
